These results are taken from PubChem BioAssay (NCATS).

“And” between values parts separate entries of the source, which are not always exact repeats. Identical values can stand only once.

Assay [1] is described as follows: qHTS profiling of the MIPE4 collection as inhibitors of Plasmodium falciparum (3D7) proliferation (AID 743344).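 Further: scaled between DMSO vehicle wells and 0.29 µM artemisinin as full inhibition.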 As to conditions: P. falciparum 3D7 in erythrocytes, SYBR Green DNA fluorescence, 72 h. In a few lines:
(§1)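 Parasite DNA was quantified by SYBR Green I fluorescence (ex 485, em 535 nm) after overnight lysis in saponin/Triton buffer at room temperature. Cultures at 0.3% parasitemia and 2.5% hematocrit were first exposed to compound for 72 h at 37 C; signals were normalised to artemisinin (0.29 uM) and vehicle wells.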
On the technique in general: Quantitative high-throughput screening tests each substance at several concentrations.

Assay [2] in a line: qHTS profiling of the MIPE4 collection as inhibitors of Plasmodium falciparum (DD2) proliferation (Rep 2) (AID 743346). Conditions: P. falciparum Dd2 in erythrocytes, SYBR Green DNA, 72 h. Put shortly: as §1
Assay [3] in a line: qHTS profiling of the MIPE4 collection as inhibitors of Plasmodium falciparum (HB3) proliferation (AID 743347).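 Further: plate controls were DMSO vehicle wells for no effect and artemisinin wells for full effect.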 As to conditions: P. falciparum HB3 in erythrocytes, SYBR Green DNA, 72 h. In a few lines:
as §1

The nature of assay [4]: High-throughput drug toxicity screening in the BPDCN cell line Cal-1 (AID 1224825). Conditions: Cal-1 BPDCN cell viability, qHTS; at 45.8 µM (top of the series) unless noted. In a few lines: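 CellTiter-Glo luminescence after 48 h compound exposure; percent activity scaled with DMSO as 100% and bortezomib (9.2 uM final) as 0%. Cal-1 cells seeded at 500/well in RPMI, 10% FBS, no phenol red.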

Assay [5] is described as follows: qHTS profiling of the MIPE4 collection as inhibitors of Plasmodium falciparum (DD2) proliferation (AID 743345). Conditions: P. falciparum Dd2 in erythrocytes, SYBR Green DNA, 72 h; at 28.5 µM unless noted. Put shortly: as §1
Assay [6] can be described thus: qHTS profiling for inhibitors of Plasmodium falciparum (3D7) proliferation (AID 743322).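 Further: infected erythrocytes exposed to compound for 72 h before lysis; 100% = DMSO vehicle wells and 0% = 0.29 µM artemisinin.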 Conditions: P. falciparum 3D7 proliferation; at 28.7 µM (top of the series). Put shortly: as §1
Assay [7] is described as follows: qHTS profiling for inhibitors of Plasmodium falciparum (DD2) proliferation (AID 743323). Conditions: lower = more inhibition; at 28.7 µM (top of the series). Put shortly: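 1536-well qHTS; infected RBCs 0.3% parasitemia/2.5% Hct final; cpd 72 h 37 C 5% CO2; lysis buffer + SYBR Green I, o/n RT dark; FI 485/535; norm. to 0.29 uM artemisinin and DMSO, plate-stack corrected.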

Assay [8] can be described thus: qHTS profiling for inhibitors of Plasmodium falciparum (HB3) proliferation (AID 743324).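 Further: 100% = DMSO vehicle wells and 0% = artemisinin-treated control wells.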 Conditions: Plasmodium falciparum HB3 blood-stage proliferation; at 28.7 µM (top of the series). In a few lines: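 SYBR Green fluorescence (485 ex/535 em) of lysed cultures, incubated overnight at room temperature in the dark, quantifies parasite DNA. Infected erythrocytes at 0.3% parasitemia and 2.5% hematocrit were exposed 72 h; values normalized to DMSO and 0.29 uM artemisinin controls.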

[9] abbreviates: at 28.5 µM unless noted.

Take `C[C@H]1C[C@@H]2[C@@H]([C@@H](O)C[C@@]3(C)[C@H]2CC[C@]3(O)C(=O)CO)[C@@]2(C)C=CC(=O)C=C12`: the parasite growth, % of DMSO control in assay [1] (at 9.64 µM (top of the series)) came to 78.1%; in assay [1] (at 28.5 µM) it was 59.3%. Besides, the parasite growth, % of control (lower = inhibition) in assay [2] (at 9.64 µM (top of the series)) is 62.6%; in assay [2] (at 28.5 µM), 62.7%. For the same compound, the growth, % of control came to 93.3% in assay [3] (at 9.64 µM (top of the series)) and 57.2% in assay [3] (at 28.5 µM). In assay [4], the viability (% of control) was determined as 53.2%.

Regarding `O=C(CCCCCCNC(=O)c1cnc(N(c2ccccc2)c2ccccc2)nc1)NO`, the parasite growth, % of DMSO control in assay [1] (setting [9]) turned out to be 5.31%. Moreover, the parasite growth remaining, % of DMSO control (lower = more inhibition) in assay [5] was 7.75%. Further, in assay [2] (setting [9]), the parasite growth, % of control (lower = inhibition) came out at 7.25%. This compound had a growth, % of control in assay [3] (setting [9]) of 11%. In addition, the viability (% of control) in assay [4] was determined as 3.58%.

With `COC(=O)c1ccc2c(C(=Nc3ccc(N(C)C(=O)CN4CCN(C)CC4)cc3)c3ccccc3)c(O)[nH]c2c1`, the remaining parasite growth % (stronger effect = lower value) in assay [6] was found to be 0.245%. Further, the activity, percent of control in assay [7] was found to be 0.784%. In assay [8], this compound displayed a remaining proliferation (% of control), lower = more inhibition of 0.135%. Moreover, the parasite growth, % of DMSO control in assay [1] (setting [9]) was found to be 6.36%. The same compound came in with a parasite growth remaining, % of DMSO control (lower = more inhibition) in assay [5] of 6.24%. Besides, the parasite growth, % of control (lower = inhibition) in assay [2] (setting [9]) was determined as 13.4%. The compound further had a growth, % of control in assay [3] (setting [9]) of 5.35%. Besides, in assay [4], the viability (% of control) worked out at 71.4%.

With `O=C(NCCCNc1nc(Nc2cccc(NC(=O)N3CCCC3)c2)ncc1I)c1cccs1`, in assay [6], the remaining parasite growth % (stronger effect = lower value) was 2.01% and 8.72%. The activity, percent of control in assay [7] was 5.54% and 10.1%. The remaining proliferation (% of control), lower = more inhibition in assay [8] was 1.48% and 5.6%. In assay [1] (setting [9]), this compound yielded a parasite growth, % of DMSO control of 6.21%. Further, in assay [5], the parasite growth remaining, % of DMSO control (lower = more inhibition) is 12.5%. Besides, the parasite growth, % of control (lower = inhibition) in assay [2] (setting [9]) came to 28.1%. Besides, the growth, % of control in assay [3] (setting [9]) came to 4.4%. Moreover, in assay [4], the viability (% of control) turned out to be 2.96%.

As for `C=CCn1c(=O)c2cnc(Nc3ccc(N4CCN(C)CC4)cc3)nc2n1-c1cccc(C(C)(C)O)n1`, the remaining parasite growth % (stronger effect = lower value) in assay [6] worked out at 11.1%. Further, the activity, percent of control in assay [7] was 6.29%. For the same compound, the parasite growth, % of DMSO control in assay [1] (setting [9]) came out at 13.4%. The parasite growth, % of control (lower = inhibition) in assay [2] (setting [9]) turned out to be 21.2%. The compound also yielded a growth, % of control in assay [3] (setting [9]) of 16.5%. In assay [4], the viability (% of control) came out at 16.4%.

For the compound `COc1cc2ncnc(Nc3ccc(F)c(Cl)c3)c2cc1NC(=O)C=CCN1CCCCC1`, the remaining parasite growth % (stronger effect = lower value) in assay [6] was -0.218%. Further, the activity, percent of control in assay [7] was 0.401%. Also, the remaining proliferation (% of control), lower = more inhibition in assay [8] was 0.28%. In assay [1] (setting [9]), this compound registered a parasite growth, % of DMSO control of 9.04%. In addition, the parasite growth remaining, % of DMSO control (lower = more inhibition) in assay [5] was 8.26%. In addition, in assay [2] (setting [9]), the parasite growth, % of control (lower = inhibition) amounted to 11%. Besides, the growth, % of control in assay [3] (setting [9]) was 6.53%. The viability (% of control) in assay [4] is 3.6%.

With `O=C1CCC[C@@H]2[C@H]3CCC[N+]4([O-])CCC[C@@H](CN12)[C@@H]34` (stereo partly specified), in assay [1] (setting [9]), the parasite growth, % of DMSO control was 64.9%. This compound returned a parasite growth remaining, % of DMSO control (lower = more inhibition) in assay [5] of 33.8%. The parasite growth, % of control (lower = inhibition) in assay [2] (setting [9]) was 61.6%. The same compound gave a growth, % of control in assay [3] (setting [9]) of 68.6%. Also, the viability (% of control) in assay [4] amounted to 100%.

For `Cn1c(CNc2ccc(C(=N)N)cc2)nc2cc(C(=O)N(CCC(=O)O)c3ccccn3)ccc21`, the parasite growth, % of DMSO control in assay [1] (setting [9]) stood at 98.6% [at 9.64 µM]. Moreover, the parasite growth remaining, % of DMSO control (lower = more inhibition) in assay [5] came to 91.9% [at 9.64 µM]. This compound also displayed a growth, % of control in assay [3] (setting [9]) of 87.7% [at 9.64 µM]. For the same compound, the viability (% of control) in assay [4] was determined as 105% [at 23.2 µM].

Consider `O=C(Nc1ncc(-c2cc(C(F)F)nn2-c2c(Cl)cccc2Cl)s1)C1CC1`, for which the parasite growth, % of DMSO control in assay [1] (setting [9]) came to 10.3%. Moreover, the parasite growth remaining, % of DMSO control (lower = more inhibition) in assay [5] worked out at 26.5%. Moreover, in assay [2] (setting [9]), the parasite growth, % of control (lower = inhibition) turned out to be 31.4%. This compound also displayed a growth, % of control in assay [3] (setting [9]) of 19.5%. Further, in assay [4], the viability (% of control) came to 9.09%.

In assay [1] (setting [9]), `Cc1cc(Nc2ncnc3ccc(-c4ccc(CNCCS(C)(=O)=O)o4)cc23)ccc1Oc1ccn2ncnc2c1` yielded a parasite growth, % of DMSO control of 5.93%. In assay [5], this compound returned a parasite growth remaining, % of DMSO control (lower = more inhibition) of 7.77%. Moreover, the parasite growth, % of control (lower = inhibition) in assay [2] (setting [9]) worked out at 7.94%. For the same compound, the growth, % of control in assay [3] (setting [9]) is 2.65%. Also, the viability (% of control) in assay [4] turned out to be 0.85%.

On to `CN(C)CC(C)(C)CNc1nn2c(-c3ccccc3)nnc2cc1C1CCC1`, for which, in assay [1] (setting [9]), the parasite growth, % of DMSO control was found to be 20%. This compound also returned a parasite growth remaining, % of DMSO control (lower = more inhibition) in assay [5] of 21.9%. The same compound gave a growth, % of control in assay [3] (setting [9]) of 48.8%. Besides, in assay [4], the viability (% of control) amounted to 3.65%.

Turning to `CNC(=O)c1nn(C)c2c1C(C)(C)Cc1cnc(Nc3ccc(N4CCN(C)CC4)cc3)nc1-2`, the parasite growth, % of DMSO control in assay [1] (setting [9]) came out at 6.38%. Moreover, in assay [5], the parasite growth remaining, % of DMSO control (lower = more inhibition) came to 11.1%. In assay [3] (setting [9]), this compound yielded a growth, % of control of 3.32%. Moreover, in assay [4], the viability (% of control) was 3.8%.

In the case of `CCNC(=O)Nc1ccc2ncc(Nc3ccc(C)cc3)nc2n1`, the parasite growth, % of DMSO control in assay [1] (setting [9]) came out at 19.5%. In assay [5], this compound gave a parasite growth remaining, % of DMSO control (lower = more inhibition) of 71.6%. Besides, the parasite growth, % of control (lower = inhibition) in assay [2] (setting [9]) came to 33%. The viability (% of control) in assay [4] is 19.7%.

On to `Cc1cn(-c2cc(NC(=O)c3ccc(C)c(Nc4nccc(-c5cccnc5)n4)c3)cc(C(F)(F)F)c2)cn1`, for which the remaining parasite growth % (stronger effect = lower value) in assay [6] was determined as 3.06%. In addition, the activity, percent of control in assay [7] stood at 12.7%. Further, the remaining proliferation (% of control), lower = more inhibition in assay [8] was 2.94%. Moreover, the parasite growth, % of DMSO control in assay [1] (setting [9]) came to 6.31%. In assay [5], this compound had a parasite growth remaining, % of DMSO control (lower = more inhibition) of 8.07%. Moreover, the parasite growth, % of control (lower = inhibition) in assay [2] (setting [9]) came out at 27.3%. The compound also showed a growth, % of control in assay [3] (setting [9]) of 7.2%. Further, the viability (% of control) in assay [4] amounted to 101%.

Take `Nc1ccn([C@@H]2CS[C@H](CO)O2)c(=O)n1`: the parasite growth, % of DMSO control in assay [1] (setting [9]) was determined as 404% [at 57.5 µM]. In addition, the parasite growth remaining, % of DMSO control (lower = more inhibition) in assay [5] came to 100% [at 57.5 µM]. In assay [2] (setting [9]), the parasite growth, % of control (lower = inhibition) turned out to be 146% [at 57.5 µM]. The growth, % of control in assay [3] (setting [9]) was determined as 263% [at 57.5 µM]. The viability (% of control) in assay [4] came to 11% [at 92.2 µM].
